Drawing on PubChem BioAssay (EPA / NIEHS), this text covers outcome and AC50 for 23 molecules.

The source made the active and inactive calls. The calls were made as follows: active = hit-call score of the fitted dose curve at least 0.9, where 1 is the maximum; inactive = score below 0.9.

This test can be described thus: ATG_CRE_CIS: Attagene CIS-FACTORIAL HepG2 Assay for human cAMP Responsive Element (CRE) binding protein 3 (AID 2282926). Conditions: HepG2 CRE cis-reporter, Attagene multiplexed mRNA; actives raise or lower the signal. Summed up: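 Liver-derived HepG2, transfected with a CRE-containing reporter panel, exposed 24 h; transcript levels sized and quantified by capillary electrophoresis of labelled amplicons; signal changes either way referenced to vehicle.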
With `CCOC(=O)CC(C)O` (stereo not drawn), the result was inactive.

As to `CCCC(=O)OCCc1ccccc1`, the result was inactive. Still for that read-out and setting: to `CC1(C)O[C@@H]2[C@@H](CO[C@@]3(COS(N)(=O)=O)OC(C)(C)O[C@@H]23)O1` belongs “inactive”. Still for that read-out and setting: to `[Cl][Au]([Cl])[Cl]` belongs “inactive”; to `CCCCCC(C=O)=Cc1ccccc1`, “inactive”; to `C=CC(C)C#N` (stereo not drawn), “inactive”. With `C[C@H]1O[C@@H](O[C@H]2[C@@H](O)C[C@H](O[C@H]3[C@@H](O)C[C@H](O[C@H]4CC[C@@]5(C)[C@H](CC[C@@H]6[C@@H]5C[C@@H](O)[C@]5(C)[C@@H](C7=CC(=O)OC7)CC[C@]65O)C4)O[C@@H]3C)O[C@@H]2C)C[C@H](O)[C@@H]1O`, the AC50 is 0.0776 µM (active).

For the molecule `ClC(c1ccccc1)(c1ccccc1)c1ccccc1`, the call was inactive.

With `O=c1c(O)c(-c2ccc(O)cc2)oc2cc(O)cc(O)c12`, the call was inactive. Still for that read-out and setting: for `CN1CCOCC1` the value was “inactive”; for `CC/C=C\CC/C=C/CO`, “inactive”. For the molecule `CS(=O)(=O)c1ccc(C2=C(c3ccccc3)C(=O)OC2)cc1`, the call was inactive. Consider `CC1C2CC(CC2C2CCCC(O)C2)C1(C)C` (stereo not drawn), for which the call was inactive.

In the case of `COC(=O)Nc1ccc(Cl)c(Cl)c1`, the molecule was called inactive. The same measure, in the same setting: to `CC(O)C1CCCCC1` (stereo not drawn) belongs “inactive”. The same measure, in the same setting: for `Oc1c(Cl)cc(Cl)c(Cl)c1Cc1c(O)c(Cl)cc(Cl)c1Cl` the value was “inactive”; for `N#Cc1ccc(CC(=O)c2cccc(C(F)(F)F)c2)cc1`, “inactive”. Still for that read-out and setting: for `COS(=O)(=O)O` the value was “inactive”; for `CCCCCCOC(=O)CCC`, “inactive”. For the molecule `COC(C)(C)CCCC(C)CC=O` (stereo not drawn), the molecule was called inactive. `CSCCC=O`: the molecule was called inactive. Same read-out and setting: to `Brc1ccc(Br)c(Br)c1` belongs “inactive”; to `Cc1cc(C)nc(NS(=O)(=O)c2ccc(N)cc2)n1`, “inactive”.

The term AC50 denotes the concentration at which the activity in the assay is half-maximal.
